# PubChem BioAssay (NCI)
# The panel holds about 83,000 compounds, 20% with a hit somewhere; the sample as a whole holds those more often.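 Negative percent growth values reflect cell death: -40 means 40% of the cells present at the start died, and -100 means all died.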 Unmarked numbers belong to inactive results. Activity calls are given as the source filed them. The calls were made as follows: active = growth percent below 10; inactive = the rest.
# Test system: OVCAR-5 ovarian
# Assay: NCI-60 one-dose screen, 48 h (100 = growth as untreated, 0 = no growth, -100 = all killed)
# Conditions: 10 µM unless noted
row,Structure (SMILES),growth
1,N=C(N)c1ccc(-c2ccc(-c3ccco3)o2)cc1F,17.8%
2,CCOC(=O)Cn1c(-c2nonc2NC(=O)c2ccccc2F)nc2ccccc21,75%
3,CC(C)OC1OC(OC(C)C)C(OC(C)C)OC1OC(C)C (stereo not drawn),102%
4,Cc1nn(-c2ccccc2)c2nc3c(nc12)C1=NCCN1C(c1ccc(Cl)cc1)N3 (stereo not drawn),91%
5,COc1ccc(-c2ccc(-c3ccc(C(=N)N)s3)s2)cc1,-92.6% (active)
6,N=C(N)c1ccc(-c2ccc(-c3cccs3)s2)cc1F,-83.6% (active)
7,Cc1csc(N/N=C/c2ccncc2)n1,112%
8,CCCCCCCCCCCCCCCC1=NCCN1,69%
9,CCS(=O)(=O)Nc1cccc(Nc2c3cccc(C)c3nc3c(C)cccc23)c1OC,21%
10,N/C(=N\O)c1ncc(-c2ccc(C(F)(F)F)cc2)c(NC2CCCCCC2)n1,-76.5% [100 µM] (active)
11,N/N=C(\C(=N\N)c1ccccc1)c1ccccc1,102%
12,COc1cc(/C=C/c2cc(/C=C/c3ccc(O)c(OC)c3)n(C(=O)Nc3ccc(F)c(Cl)c3)n2)ccc1O,0.879% (active)
13,Cc1cc(Nc2c3ccccc3nc3ccccc23)ccc1NS(C)(=O)=O,27.5%
14,O=C(CC(=O)c1ccccc1F)Nc1ccc([N+](=O)[O-])cc1,104%
15,CCCCCCCCCCCC1=NC(C)(C)CN1CCO,92%
16,COc1cc2ccc(C(C)=O)cc2cc1OC,92.3%
17,Cc1ccccc1Nc1n[nH]c(Cc2ccccc2)n1,111%
18,CNC1=C([N+](=O)[O-])C(c2ccccc2O)C(C#N)=C(c2cccs2)O1 (stereo not drawn),104%
19,CCN(C(=O)CCl)C(C)(C)C(SSSC(c1ccc(Cl)cc1)C(C)(C)N(CC)C(=O)CCl)c1ccc(Cl)cc1 (stereo not drawn),107%

row,Structure (SMILES),growth
1,COc1cc2c(cc1OC)-c1cc(OC)c(OC)cc1C(CN(C)C)C2 (stereo not drawn),86% [100 µM]
2,CCCCOC(=O)c1cc(O)c(O)c(O)c1,92.2%
3,FC(F)(F)c1cc(-c2nnc3n2N=C(Cl)CS3)cc(C(F)(F)F)c1,114%
4,COc1cc2ncnc(Nc3ccc(S(=O)(=O)Nc4cc(C)on4)cc3)c2cc1OCCCN1CCN(c2ccc([N+](=O)[O-])cc2)CC1,106%
5,COc1ccc(/C=N/NC(N)=S)c(OC)n1,109%
6,O=C1c2cccc3cccc(c23)C(=O)N1CCCCCCCCCCN1C(=O)c2cccc3cccc(c23)C1=O,106%
7,O=C1OC(/C=C/c2ccccc2)=NC/1=C/c1ccccc1[N+](=O)[O-],99.1%
8,C=C(c1ccc(C(=O)NCCCn2ccnc2)cc1)c1cc2c(cc1C)C(C)(C)CCC2(C)C,33.3%
9,O=[N+]([O-])c1ccc(Sc2nc(Cl)nc(NC3CCCC3)n2)cc1,-90.5% [100 µM] (active)
10,O=C(NCCN1CCCCC1)n1cc(-c2ccncc2)c(-c2ccc(Cl)c(O)c2)n1,96.5%
11,CC(C)(C)c1cc(C[P+](c2ccccc2)(c2ccccc2)c2ccccc2)cc(C(C)(C)C)c1O,20.8%
12,N#Cc1ccc(-c2ccc(-c3cccs3)o2)cc1F,101%
13,Cc1cccc2nc3ccccc3c(Nc3ccc(NS(C)(=O)=O)cc3)c12,62.1%
14,COc1cc(OC)cc(-c2ccc(-c3ccc(C(=N)N)s3)s2)c1,-81% (active)
15,C=C1C(=O)O[C@H]2[C@H]1CC/C(COC(=O)NCc1[nH]nc3ccccc13)=C\CC[C@@]1(C)O[C@@H]21,58.5%
16,COC(=O)[C@H](Cc1cn(C)cn1)NC(=O)[C@H](CC(C)C)NC(=O)Nc1cc(C(F)(F)F)cc(C(F)(F)F)c1,-98.6% [100 µM] (active)
17,CCOC(=O)c1cc(C(=O)OCC)c(C)nc1C,99.8%
18,COC(=O)[C@@H](Cc1c[nH]c2ccccc12)NC(=O)/C=C/c1ccccc1,36%
19,CCOC(=O)C(CCCCC(NC(C)=O)(C(=O)OCC)C(=O)OCC)(NC(C)=O)C(=O)OCC,103%
